Most compounds without a hit are left out; they make up all but 6.8% or so of the library.
C diff growth: C. difficile growth inhibition. Clostridium difficile clinical isolate growth, OD600, 24 h; stronger effect = lower value. growth activity, negative = inhibition, % at 16 µg/mL (by protocol). 0.25% of 86,000 active;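 active = mean growth activity at or below -80% and every replicate also at or below -80%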;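 note: 0% = DMSO wells and -100% = levofloxacin 16 µg/mL wells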
T cruzi growth: blocks T. cruzi growth in NIH3T3 culture. T. cruzi beta-gal in NIH3T3, GalScreen luminescence, 90 h. inhibition, % at 8.34 µM. 5.9% of 77,000 active;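 active = mean inhibition above about 93%, with at least 55% of replicates each passing it, limit read from the data, passing the limit was not always enough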
Pf Dd2 inh: P. falciparum Dd2 growth inhibition. SYBR Green, 72 h; stronger effect = lower value. AID 1159554. 2.3% of 94,000 active. activity change, % at 10 µM; in the data active = activity change below about -80%
* hit, by the source's call; x = not tested or not shown; ! = a repeat was not active.

SMILES | C diff growth | T cruzi growth | Pf Dd2 inh
COc1ccc(S(=O)(=O)Nc2ccc3c(c2)CC(=O)N([C@@H](C)CO)C[C@H](C)[C@@H](CN(C)CC2CCCCC2)O3)cc1 | -5 | 1 | 5
C/C=C/c1ccc([C@@H]2[C@@H](CO)N(C(C)=O)C23CN(C(=O)c2ccc(F)cc2)C3)cc1 | -5 | x | -20
O=C(C[C@@H]1CC[C@H]2[C@@H](COC[C@H](O)CN2C(=O)c2ccncc2)O1)NC1CCC1 | 3 | 60 | -6
CCCC#Cc1ccc2c(c1)O[C@H](CN(C)C(=O)NCCC)[C@@H](C)CN([C@H](C)CO)S2(=O)=O | 0 | 47 | 1
C[C@H](CO)N1C[C@H](C)[C@H](CN(C)C(=O)C2CC2)Oc2cc(/C=C/c3ccccc3)ccc2S1(=O)=O | 9 | 12 | -79
C[C@@H]1CN([C@H](C)CO)C(=O)c2cc(NC(=O)c3ccccc3)ccc2O[C@@H](C)CCCCO[C@@H]1CN(C)C(=O)Nc1cccc2ccccc12 | 8 | 62 | -89*
CNC[C@@H]1Oc2cc(C#CCOC)ccc2S(=O)(=O)N([C@H](C)CO)C[C@H]1C | x | x | 86
C[C@@H]1CCCCO[C@H](CN(C)Cc2ccncc2)[C@H](C)CN([C@H](C)CO)C(=O)c2cc(NC(=O)Nc3ccc(C(F)(F)F)cc3)ccc2O1 | 2 | 87 | -84*
COc1ccc2c3c([nH]c2c1)[C@H](CO)N(Cc1cccnc1)CC31CCN(C(=O)CN(C)C)CC1 | 1 | x | -86*
C[C@@H]1CN([C@H](C)CO)C(=O)c2c(c3ccccc3n2C)-c2ccccc2CO[C@@H]1CN(C)C(=O)Nc1ccnc(N2CCOCC2)c1 | 3 | x | -33
COc1ccc2c3c(n(C)c2c1)[C@H](CO)N(C(=O)C1CCC1)CC31CCN(Cc2cccc(F)c2)CC1 | -7 | x | -84*
C[C@@H]1CN([C@@H](C)CO)C(=O)Cc2cc(NC(=O)NC3CCCCC3)ccc2O[C@@H]1CN(C)S(=O)(=O)c1ccc(Cl)cc1 | 10 | 20 | -15
C[C@@H]1CN([C@H](C)CO)C(=O)c2cc(NS(=O)(=O)c3cccs3)ccc2O[C@@H](C)CCCCO[C@H]1CN(C)C(=O)C1CCCCC1 | -16 | x | -47
C[C@@H]1CN([C@@H](C)CO)C(=O)c2cc(NC(=O)c3ccccc3)ccc2O[C@@H](C)CCCCO[C@H]1CN(C)Cc1ccc(C(F)(F)F)cc1 | 33 | 69 | -84*
CC(C)NC(=O)Nc1cccc2c1O[C@H](CN(C)Cc1ccc(C(=O)Nc3ccccc3N)cc1)[C@H](C)CN([C@@H](C)CO)C2=O | -1 | x | -84*
COc1ccc(-c2ccc(C3[C@H]4CNC[C@@H]3N4C(=O)Nc3ccc(C(F)(F)F)cc3)cc2)cc1 (stereo partly drawn) | -99*! | x | -84*!
CCC(=O)N1[C@H](CO)[C@H](c2ccc(C#CC3CCCC3)cc2)[C@@H]1CNC(C)C | 34 | x | -54
C[C@H]1CN([C@@H](C)CO)C(=O)Cc2cc(N(C)C)ccc2O[C@@H]1CN(C)C(=O)Nc1ccc(F)cc1 | -2 | x | 6
CO[C@H](CN(C)S(=O)(=O)c1ccc(Cl)cc1)[C@@H](C)CN(C(=O)Nc1ccccc1F)[C@H](C)CO | x | 34 | -35
O=C(NCCCN1CCOCC1)[C@H]1[C@H](CO)[C@H]2Cn3c(ccc(C4=CCCCC4)c3=O)[C@@H]1N2 | 22 | 33 | x
C[C@H]1CN([C@@H](C)CO)C(=O)c2cccc(NC(=O)NC3CCCCC3)c2O[C@H]1CN(C)Cc1ccc(-c2ccccc2)cc1 | 3 | 74 | 9
COc1ccc2c3c([nH]c2c1)[C@@H](CO)N(Cc1cc(F)ccc1F)CC31CN(C(=O)CN(C)C)C1 | -11 | x | -87*
CCCNC(=O)C[C@H]1C[C@H]2c3cc(NC(=O)c4ccc5c(c4)OCO5)ccc3O[C@H]2[C@@H](CO)O1 | -1 | -33 | 3
C[C@@H]1CN([C@H](C)CO)S(=O)(=O)c2ccc(C3=CCCCC3)cc2O[C@@H]1CN(C)Cc1cccc(C(=O)O)c1 | 2 | 46 | 3
C[C@@H]1CN([C@H](C)CO)C(=O)Cc2cc(NC(=O)Cc3ccccc3)ccc2O[C@@H]1CN(C)Cc1ccc(C(=O)Nc2ccccc2N)cc1 | 4 | x | -85*
SMILES | C diff growth | T cruzi growth | Pf Dd2 inh
CS(=O)(=O)N1[C@H](C#N)[C@@H](c2ccc(C#CC3CCCC3)cc2)[C@@H]1CO | 1 | 92 | -5
C[C@@H]1CN([C@@H](C)CO)C(=O)Cc2cc(NC(=O)C3CCCCC3)ccc2O[C@H]1CN(C)Cc1ccc(Oc2ccccc2)cc1 | 20 | -13 | -72
CCN1[C@@H]2Cn3c(ccc(-c4ccccc4)c3=O)[C@H]1[C@@H](C(=O)NCc1ccccc1)[C@@H]2CO | -3 | 53 | 8
C[C@@H]1CN([C@H](C)CO)C(=O)c2cc(NC(=O)C3CCCCC3)ccc2O[C@@H](C)CCCCO[C@H]1CN(C)C(=O)Nc1ccc(C(F)(F)F)cc1 | 5 | 86 | -68
C/C=C/c1ccc2c(c1)O[C@H](CN(C)Cc1ccc(C(=O)O)cc1)[C@@H](C)CN([C@H](C)CO)S2(=O)=O | 2 | x | -86*
N#C[C@H]1[C@H](c2ccc(-c3cccc(F)c3)cc2)[C@H](CO)N1C(=O)c1cccnc1 | 5 | 91 | -91*
COCC(=O)N1CC2(C1)[C@@H](c1ccccc1)[C@H](CO)N2C(=O)c1cccnc1 | 11 | x | -29
O=C(NCCc1ccncc1)[C@@H]1[C@@H](CO)[C@@H]2Cn3c(ccc(C4=CCCCC4)c3=O)[C@H]1N2CC1CC1 | -6 | -43 | x
C[C@@H]1CN([C@@H](C)CO)C(=O)c2cccc(NC(=O)Nc3ccc(F)cc3)c2O[C@H]1CN(C)Cc1ccc(C(=O)Nc2ccccc2N)cc1 | 7 | x | -82*
O=C(NC[C@H]1[C@@H](c2ccccc2)[C@@H](CO)N1Cc1ccccn1)NC1CCCC1 | 4 | x | 3
Cc1ccc(S(=O)(=O)Nc2ccc3c(c2)C(=O)N([C@@H](C)CO)C[C@@H](C)[C@@H](CN(C)Cc2ccccc2)OCCCC[C@H](C)O3)cc1 | -7 | 122 | -28
CN(C)C(=O)c1cccc(-c2ccc([C@@H]3[C@@H](CO)N(C(=O)C4CCCC4)[C@H]3C#N)cc2)c1 | 1 | x | -27
C[C@@H]1CCCCO[C@H](CN(C)Cc2ccc(Cl)c(Cl)c2)[C@@H](C)CN([C@@H](C)CO)C(=O)c2cc(NC(=O)Nc3ccc(C(F)(F)F)cc3)ccc2O1 | 22 | 26 | -86*
CN1c2ccc(-c3ccccc3)cc2[C@H]2[C@H](CCN2C(=O)c2ccc(F)cc2)[C@H]1CO | -7 | 89 | -7
COc1ccc(S(=O)(=O)N(C)C[C@@H]2Oc3ccc(NC(=O)CCCCCC(=O)Nc4ccccc4N)cc3CC(=O)N([C@@H](C)CO)C[C@@H]2C)cc1 | -5 | 30 | -92*
COCC#Cc1ccc([C@@H]2[C@H]3CN(S(=O)(=O)c4ccccc4C)CCCCN3[C@H]2CO)cc1 | 2 | 94 | 7
C[C@H]1CN([C@@H](C)CO)C(=O)c2cc(C#Cc3ccccn3)cnc2O[C@@H]1CN(C)Cc1ccncc1 | -1 | 65 | -9
C[C@@H]1CCCCO[C@H](CN(C)CC2CC2)[C@H](C)CN([C@H](C)CO)C(=O)c2cc(NC(=O)C3CCCCC3)ccc2O1 | x | 89 | -83*
COc1ccc2c3c(n(C)c2c1)[C@@H](CO)N(C(=O)c1ccc(F)cc1)CC31CN(C(=O)Nc2ccc(F)cc2)C1 | 3 | x | -89*
C[C@H](CO)N1C[C@H](C)[C@H](CN(C)C(=O)NC2CCCCC2)Oc2ncc(C#Cc3cccc(F)c3)cc2C1=O | 17 | 64 | -59
CN1c2ccc(C#Cc3cccnc3)cc2[C@@H]2[C@@H](CCN2C(=O)C2CCC2)[C@@H]1CO | -10 | x | -87*
C[C@@H]1CCCCO[C@@H](CN(C)C(=O)Nc2cccc3ccccc23)[C@@H](C)CN([C@H](C)CO)C(=O)c2cc(NC(=O)c3ccccc3)ccc2O1 | 6 | 45 | -53
Cc1noc(C)c1S(=O)(=O)Nc1ccc2c(c1)C(=O)N([C@H](C)CO)C[C@@H](C)[C@@H](CN(C)C(=O)NC1CCCCC1)OCCCC[C@H](C)O2 | 10 | -88 | -39
